The results in this text go back to PubChem BioAssay AID686978 (National Center for Advancing Translational Sciences (NCATS), 2013).

About 64,000 (15%) of roughly 420,000 compounds were called active. Roughly 27% stayed inconclusive and do not appear here. Calls come from the whole dose curve; as a rule, active = well fitted inhibition curve with a large enough effect; inconclusive = small, poorly fitted or top-dose-only effect; inactive = flat fitted curve, though single readings scatter. These entries were drawn from the full list. Entries that show only a call come without a potency.
Potency is the fitted concentration of half-maximal effect.

The experiment is described as follows: qHTS for Inhibitors of human tyrosyl-DNA phosphodiesterase 1 (TDP1): qHTS in cells in absence of CPT. Note: nearly all actives have a fitted effect of over 55% in size. Conditions: DT40 Tdp1-/- hTDP1 cells, no CPT, ATP luminescence, 48 h; activity change, negative = growth inhibition: at 46.2 µM (top of the series). Summed up: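 DT40 Tdp1-/-;hTDP1 cells, no CPT (DMSO vehicle only), 400 cells/well; compounds pin-transferred; ≥48 hr, 37 °C; CellTiter-Glo 30 min RT dark, luminescence read.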
(qHTS replaces the single test concentration by a dilution series.)
With `Nc1c(C(=O)O)cnn1-c1ccccc1`, the Potency result is “inactive”.

Turning to `CCOC(=O)Cc1cc(=O)[nH]c(/N=C(\N)Nc2ccc(OC)cc2)n1`, the Potency entry was “inactive”.

On to `O=[N+]([O-])c1cccc(Nc2c3ccccc3nc3ccccc23)c1`, for which the Potency is 16.4 µM (active).

Turning to `O=C(CNC(=O)c1cc(=O)[nH]c2ccccc12)Nc1ccc(F)c(F)c1`, the Potency result was “inactive”.

For `CCCOc1ccc(N2C(=O)CC(N(CCc3ccc(S(N)(=O)=O)cc3)C(C)=O)C2=O)cc1` (stereo not given), the Potency entry is “inactive”.

Turning to `CCC(=O)c1ccc(OCC(=O)OCC(=O)N2CCc3ccccc3C2)cc1`, the Potency result is “inactive”.

Regarding `COC(=O)c1c(NC(=O)COc2ccc(Cl)cc2Cl)sc2c1CC(C)(C)NC2(C)C`, the Potency is 8.2 µM (active).

`CCN(CC)N=Nc1cccc(NC(C)=O)c1`: the Potency was 3.26 µM (active).

For `O=C(C1CCC1)N1CCN(c2ccccc2)CC1`, the Potency entry was “inactive”.

For `COCCCNc1ccn2nc(-c3ccc(CC(C)C)cc3)cc2n1`, the Potency result was “inactive”.

Take `COc1cc(NS(=O)(=O)c2ccc(NC(=S)NC(=O)c3ccc(Br)cc3)cc2)ncn1`: the Potency result is “inactive”.

For the compound `O=C(c1ccc(Cl)cc1)c1cnc(Nc2ccccc2)s1`, the Potency entry is “inactive”.

With `CC(C)c1c(C(=O)N/N=C/c2ccc(-c3ccccc3)cc2)nnn1-c1nonc1N`, the Potency entry is “inactive”.

For the compound `COc1ccc(CC(NC(C)=O)C(=O)NC2CCN(C(=O)c3ccc(Cl)cc3)CC2)cc1` (stereo not given), the Potency result was “inactive”.

For the compound `Cc1cc(NC(=O)CN2C(=O)NC(C)(CCc3ccccc3)C2=O)no1` (stereo not given), the Potency result is “inactive”.

With `CC1CC(C)CN(C/C=C/c2ccccc2[N+](=O)[O-])C1` (stereo not given), the Potency entry was “inactive”.

In the case of `CCOC(=O)c1c(C)[nH]c(C(=O)NCCN2CCOCC2)c1C`, the Potency result is “inactive”.

Regarding `CCCCCCC(=O)Nc1nc(C)c(-c2csc(Nc3cccc(OC)c3)n2)s1`, the Potency was 16.4 µM (active).

Consider `CN1CCN(C2Cc3ccc(Cl)cc3Sc3ccc(F)cc32)CC1` (stereo not given), for which the Potency was 18.4 µM (active).

For the compound `COCCSc1nnc(NC(=O)CCS(=O)(=O)Cc2ccccc2)s1`, the Potency entry is “inactive”.

With `CN(C(=O)CN1C(=O)CCSc2ccc(S(=O)(=O)N3CCCC3)cc21)c1ccccc1`, the Potency entry is “inactive”.

Consider `CC(C[N+](C)(C)C)OC(N)=O` (stereo not given), for which the Potency result was “inactive”.

With `CC1CCN(C(=O)/C(=C\c2ccccc2)NC(=O)c2ccccc2)CC1`, the Potency entry is “inactive”.

With `CCn1cc(CN2CCCC(CNS(=O)(=O)Cc3ccccc3)C2)cn1` (stereo not given), the Potency result is “inactive”.

For `O=C1CC[C@@H](C(=O)N2CSC[C@@H]2C(=O)Nc2ccc(C(F)(F)F)cc2)N1`, the Potency result was “inactive”.

In the case of `CCCCCCCNc1nc(Cl)nc(NCCO)n1`, the Potency result was “inactive”.

With `C/C=C(/C)C(=O)OC1Cc2c(ccc3ccc(=O)oc23)OC1(C)C` (stereo not given), the Potency result is “inactive”.

Turning to `Cc1nn(-c2ccccc2)c(NC(=O)c2cccs2)c(-c2ccc(Cl)cc2)c1=O`, the Potency entry is “inactive”.

Regarding `O=C(NCc1ccncc1)C1CCN(C(=O)c2cccc(Cl)c2)CC1`, the Potency entry was “inactive”.

For the compound `Cc1cc(C)cc(OCC(=O)NC(C)c2ccccc2)c1` (stereo not given), the Potency entry was “inactive”.

Regarding `Cn1cc(C(=O)NCc2ccccc2F)cn1`, the Potency entry is “inactive”.

For the compound `COC(=O)c1sccc1NC(=O)CCC1CCCC1`, the Potency entry is “inactive”.

For `CCOc1ccc(NC(=O)CN(C)C(=O)c2c(C)noc2C)cc1OCC`, the Potency result is “inactive”.

Turning to `C/C(CC(=O)Nc1ccc(C)cc1C)=N\NC(=O)C(C)C`, the Potency entry was “inactive”.

`Cc1cccc(C)c1NC(=O)c1ccc(CN2CCc3ccccc3C2)cc1`: the Potency was 20.6 µM (active).

Take `COC(=O)c1sccc1NC(=S)Nc1ccc(C)cc1`: the Potency result is “inactive”.

Consider `O=C(Oc1cccc(C(=S)N2CCOCC2)c1)c1cccc(Cl)c1`, for which the Potency result was “inactive”.

On to `Cc1ccc(C(=O)NCC(=O)O)s1`, for which the Potency result was “inactive”.

For the compound `N#CC1=C(N)Oc2c(sc3ccccc23)C1c1ccco1` (stereo not given), the Potency was 5.17 µM (active).

In the case of `COc1ccccc1-c1nnc(-c2ccc(F)cc2)o1`, the Potency result was “inactive”.

With `O=C1OCCC1=COCCCCOC=C1CCOC1=O`, the Potency entry was “inactive”.

`CCc1cc(-c2nnc(SCC(=O)NC3CC3)n2C)cs1`: the Potency entry is “inactive”.

For the compound `NC(=S)NN=C1CCCC(C(F)(F)F)C1` (stereo not given), the Potency is 23.1 µM (active).

With `COc1ccc(Cc2nnc(SC)[nH]c2=O)cc1`, the Potency entry was “inactive”.

Take `Cc1ccc(Nc2c3c(nc4ccccc24)CCC3)cc1`: the Potency was 18.4 µM (active).

With `O=C(c1ccc(Cl)c(S(=O)(=O)N2CCCCCC2)c1)N1CCN(c2ccc(O)cc2)CC1`, the Potency entry is “inactive”.

Regarding `O=C(Nc1nc2ccc(F)cc2s1)c1nc(SCc2ccccc2F)ncc1Cl`, the Potency entry is “inactive”.

As for `COc1ccc(C2CC(c3ccccc3)=NN2C(=O)CSc2nccc(=O)[nH]2)cc1` (stereo not given), the Potency result is “inactive”.

For the compound `N#CC1(NC(=O)COc2ccc3oc4ccccc4c3c2)CCCCC1`, the Potency entry is “inactive”.

Consider `Cn1ccs/c1=N\S(=O)(=O)c1ccc(C(C)(C)C)cc1`, for which the Potency entry is “inactive”.

Turning to `c1ccc(-c2nc(NCc3ccco3)c3ccccc3n2)cc1`, the Potency was 23.1 µM (active).

In the case of `Cc1ccc(NC(=O)c2sccc2C)cc1[N+](=O)[O-]`, the Potency result was “inactive”.

Consider `CCNC(=O)c1ccc(OCC(=O)Nc2ccc(F)cc2)c(OC)c1`, for which the Potency entry is “inactive”.

As for `CC1=CC(=O)C=CC1(C)C(Cl)(Cl)Cl` (stereo not given), the Potency result was “inactive”.

For `CC(C)CCC(=O)Nc1cc(S(=O)(=O)N2CCOCC2)ccc1N1CCCC1`, the Potency result is “inactive”.

`CC1(C(=O)O)CCCN(C(=O)/C=C/c2ccccc2)C1` (stereo not given): the Potency entry was “inactive”.

Consider `O=C(CNC(=O)OCc1ccccc1)Oc1cc2oc(=O)cc(-c3ccccc3)c2cc1Cl`, for which the Potency was 8.2 µM (active).

Regarding `COc1ccc(OCC(=O)NCCc2ccc(S(N)(=O)=O)cc2)cc1`, the Potency entry was “inactive”.

As for `NC(=S)N/N=C/c1coc2cc(Cl)ccc2c1=O`, the Potency entry was “inactive”.

As to `Cc1cccc(N2O[C@H]3C=CC2CCCC3)n1`, the Potency entry is “inactive”.

For `O=[N+]([O-])c1cccc(S(=O)(=O)NCc2ccccn2)c1`, the Potency entry was “inactive”.

With `O=C(Nc1cc2ccccc2oc1=O)C1CCCCC1`, the Potency result is “inactive”.

For the compound `CC(c1ccccn1)N(CCN(C)C)C(=S)Nc1ccccc1F` (stereo not given), the Potency result is “inactive”.

As for `O=C(C1CCN(C2CCN(Cc3cccc4c3OCO4)CC2)CC1)N1CCOCC1`, the Potency result is “inactive”.

With `CC1(C)CC(=O)C(C=NCc2cccnc2)=C(O)C1`, the Potency entry is “inactive”.

Regarding `Cc1ccc2[nH]cc(CCCN3C(=O)c4ccccc4C3=O)c2c1`, the Potency entry is “inactive”.

As for `COc1ccc(S(=O)(=O)N2CCCCC2)cc1C(=O)NC1CCS(=O)(=O)C1` (stereo not given), the Potency entry was “inactive”.

`CCOc1cc(C(C(=O)NCC2CCCO2)N(C(=O)Cn2nnc3ccccc32)c2cccc(OC)c2)ccc1O` (stereo not given): the Potency entry was “inactive”.

Turning to `COCCNC(=O)c1ccc2c(c1)N=C(C)c1cc(C)ccc1S2`, the Potency is 0.461 µM (active).

Regarding `COC(=O)c1cc(NC(=O)c2cccnc2)ccc1N1CCOCC1`, the Potency result is “inactive”.

For the compound `COc1ccc(CNS(=O)(=O)c2cc3c4c(c2)CCN4C(=O)CC3)cc1`, the Potency entry is “inactive”.

Take `CC(=O)NC(Cc1c[nH]c2ccccc12)C(=O)NCCc1ccccc1` (stereo not given): the Potency entry is “inactive”.

Regarding `CCCCn1c(N)c(N(CC(C)C)C(=O)c2cccc(S(=O)(=O)N3CC(C)OC(C)C3)c2)c(=O)[nH]c1=O` (stereo not given), the Potency entry was “inactive”.

On to `COc1ccc(N2CCN(C(=O)[C@@H](NC(=O)c3cc(OC)cc(OC)c3)C(C)C)CC2)cc1`, for which the Potency is 8.2 µM (active).

For `O=C(CSc1nnc(-c2ccccn2)n1-c1ccccc1)Nc1ccc2c(c1)OCO2`, the Potency entry was “inactive”.

On to `COc1cc([N+](=O)[O-])ccc1NC(=O)COC(=O)CCOc1ccc(C)cc1`, for which the Potency is 6.51 µM (active).

As to `NC(=O)COc1ccc(NC(=O)c2ccccc2-c2ccccc2)cc1`, the Potency entry was “inactive”.

Consider `Cc1ccc(C(=O)NC(=S)Nc2ccc(N3CCOCC3)cc2)cc1`, for which the Potency is 29.1 µM (active).

For the compound `CCCSC(=S)NC1CCS(=O)(=O)C1` (stereo not given), the Potency was 20.6 µM (active).

On to `CCn1c(CC(=O)Nc2ccccc2)nnc1SCC(=O)N1CCOCC1`, for which the Potency result is “inactive”.

Take `O=C(NC(=S)NC1CCCCC1)c1ccc(Cl)cc1`: the Potency entry was “inactive”.

Regarding `CCSc1ncc(Cl)c(C(=O)Nc2cc(C)ccc2C)n1`, the Potency result was “inactive”.

Regarding `COC(=O)NNC(=O)C1CCC(C)CC1` (stereo not given), the Potency result is “inactive”.

In the case of `CC(=O)Cn1ncc(N2CCOCC2)c(Br)c1=O`, the Potency entry was “inactive”.

In the case of `COC(=O)c1ccc(Cn2c(SCC(=O)N(C)c3ccccc3)nc3ccccc32)cc1`, the Potency was 23.1 µM (active).

Consider `CN(Cc1ccccc1)C(=O)CCNC(=O)Cn1cnc2ccccc2c1=O`, for which the Potency result was “inactive”.

Take `CCc1nc2ccc(C(=O)N3CCN(S(=O)(=O)CC)CC3)cn2c1N(C=O)CCC(C)C`: the Potency entry was “inactive”.

For the compound `Cc1cccc(N=Nc2c(O)[nH]c3ccc(F)cc23)c1`, the Potency result was “inactive”.

On to `COc1ccc(C)cc1NC(=O)CCS(=O)(=O)c1cccc2nonc12`, for which the Potency entry is “inactive”.

`Cc1ccc(NC(=O)CSc2nc3c([nH]c4ccccc43)c(=O)n2-c2ccccc2)cc1Cl`: the Potency is 23.1 µM (active).

`CCCc1ccc(-c2c(C)sc(NC(=O)c3ccnn3C)c2C#N)cc1`: the Potency was 20.6 µM (active).

Consider `CCc1noc(C)c1C(=O)NCCN1Cc2cc(OC)ccc2OC(CC)C1` (stereo not given), for which the Potency entry was “inactive”.

`Cc1ccc2nc(C)c3c(c2c1)N(c1ccccc1)CC3`: the Potency was 13 µM (active).

In the case of `COc1cc(C2C(C(=O)c3ccc(C)o3)=C(O)C(=O)N2Cc2cccnc2)ccc1O` (stereo not given), the Potency entry was “inactive”.

With `Cc1cc(C(C)(C)C)cc(C)c1N`, the Potency result was “inactive”.

With `O=C(CN1CCN(S(=O)(=O)c2ccc(Cl)s2)CC1)N1CCCCC1`, the Potency result is “inactive”.

As for `Cc1ccc(C(=O)Nc2c(-c3ccccc3)[nH][nH]c2=O)cc1`, the Potency result was “inactive”.

Take `COC(=O)C1=C(C(=O)OC)C2(OC1c1ccc(Br)cc1)C(=O)c1ccccc1C2=O` (stereo not given): the Potency result was “inactive”.

For `COC(=O)C1(C)NC(c2ccc(C)cc2)C2C(=O)N(c3ccc(F)cc3)C(=O)C21` (stereo not given), the Potency entry is “inactive”.

For `NS(=O)(=O)c1ccc(CCNS(=O)(=O)c2cccc3cccnc23)cc1`, the Potency result is “inactive”.

In the case of `Cc1cnc(CNc2ncncc2-c2ccccc2Cl)cn1`, the Potency entry is “inactive”.

`Cc1nn(C)cc1CNC(=O)Nc1ccc(Cl)cc1`: the Potency entry is “inactive”.

Take `O=C1C=C(c2ccccc2)CCC1`: the Potency result is “inactive”.

On to `Cc1cc(NC(=O)C(C)N2C(=O)c3ccccc3S2(=O)=O)no1` (stereo not given), for which the Potency entry was “inactive”.

Take `O=C(NCCc1ccc(Cl)cc1)C1CC(=O)N(C2CCCCC2)C1` (stereo not given): the Potency entry was “inactive”.
